Reference: PubChem BioAssay (NCI)
This is part of a sample that, as a whole, favours compounds with a hit. Of some 83,000 tested, about 20% had one in any assay.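 Step 1: grow cells in 96-well plates. Step 2: add test compound at a single concentration. Step 3: incubate 48 h. Step 4: record percent growth.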 Values without a mark were called inactive. Activity calls are given as the source filed them. How the source made its calls: active means growth percent below 10; inactive means the rest.

What follows are compounds tested on MDA-MB-468 breast (assay: NCI-60 one-dose screen, 48 h (100 = growth as untreated, 0 = no growth, -100 = all killed)). Conditions: 10 µM unless noted.
`Cc1cc(O)cc2c1[C@H]1CC[C@]3(C)[C@@H](O)CC[C@H]3[C@@H]1C=C2` gave a growth of 96.8%. `O=C(CSc1nc2ccccc2c(=O)n1-c1ccccc1)Nc1cccc(C(=O)/C=C/c2ccccc2)c1` gave a growth of 91.3%. `CCCCCCCC(=O)SCC/C=C/[C@@H]1CC(=O)NCc2cccc(n2)CN(Cc2ccc(Cl)cc2)CC(=O)N[C@@H](C(C)C)C(=O)O1` showed a growth of 44.6%. In the case of `COc1ccc(OC)c(C2C(C#N)=C(N)Oc3cc(O)ccc32)c1` (centres undefined), the growth is reported as 81.1%. In the case of `Cc1c(CN2CCN(C(=O)[C@H](C)O)CC2)sc2c(N3CCOCC3)nc(-c3cnc(N)nc3)nc12`, the growth is reported as -49.6% (active). For `COc1ccc(-c2nc3ccc4[nH]ncc4c3c3c2CCCC3)cc1B(O)O`, the growth was 31.5%. For `COc1cccc(/C=N/NC(=O)c2ccccc2Nc2ccnc(C(F)(F)F)c2)c1O`, the growth was -19.6% (active). With `O=C(NCc1ccco1)C1CCN(S(=O)(=O)c2ccc(Cl)cc2)CC1` the growth was 56.2%. In the case of `CC1CC(=O)OC(C)C1` (centres undefined), the growth is reported as 99.6%. `O=C(CSc1nnc(-c2ccc(Cl)cc2)n1-c1ccccc1)Nc1cccc(Cl)c1` showed a growth of 79.8%. `S=C=NP1(N=C=S)=NP(N=C=S)(N=C=S)=NP(N=C=S)(N=C=S)=NP(N=C=S)(N=C=S)=N1` (centres undefined) gave a growth of 107%. For `CCCCCCCC(C)NCCO` (centres undefined), the growth was 104%. In the case of `CCc1nc(N)nc(N)c1C#CC(C)c1ccc(-c2ccncc2)cc1Cl` (centres undefined), the growth is reported as 5.88% (active). For `O=C(N/N=C\c1ccc(-c2ccc(Br)cc2)o1)c1cc2oc(-c3cccc(C(F)(F)F)c3)cc2[nH]1`, the growth was 126%. `O=S(=O)(Nc1ncccn1)c1ccc(NC2Nc3nc4ccccc4nc3S2)cc1` (centres undefined) showed a growth of 95.5%. `O[N+]1=CC=CCC1=S.On1ccccc1=S.[Zn]` was tested, and the growth was -75.8% (active). Compound `O=C(Nc1ccc2c(c1)-c1ccccc1C2)C1CC(=O)N(c2ccc3c(c2)OCO3)C1` (centres undefined) has a growth of 52.7% [50 µM]. In the case of `Cc1cc(Nc2ccc3c(c2)OCO3)c2cc3c(cc2n1)OCO3`, the growth is reported as 26.5%. For `COc1cc(-c2cc(-c3ccc(N(C)C)cc3)nc(N3CCC(O)CC3)c2C#N)cc(OC)c1OC`, the growth was -21.2% (active). `Nc1ccn(Cc2nnc(CCC(=O)c3nc4ccccc4[nH]3)o2)c(=O)n1` gave a growth of 79%. `Oc1ccc(CCCCCCc2ccc(O)cc2)cc1` showed a growth of 99.5%. With `CCS(=O)(=O)OCCO[C@H]1Cc2cc3ccc(=O)oc3cc2OC1(C)C` the growth was 97.9%. With `CC(C)Sc1nc(NN)c(C#N)c(-c2ccccc2)n1` the growth was 113%. `COc1ccc(/C=C/C(=O)c2cc(S(N)(=O)=O)c(OC)cc2OC)cc1` was tested, and the growth was -6.04% (active).
